Laboratory results as given in the supplement of paper PMC11402862.

Test system: PPARalpha LBD (GAL4 fusion)
Assay: luciferase reporter transactivation, fold of solvent control; higher = stronger receptor activation
Conditions: HEK293T, exposure time: 24 h
Experimental: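 HEK293T cells were transiently transfected with a GAL4-DBD fused to the ligand-binding domain of a human nuclear receptor (PPARα, PPARγ, PPARδ, FXR, LXRα, PXR, RARα or CAR), the GAL4-(UAS)5-TK firefly luciferase reporter and a Renilla luciferase normalisation plasmid. Cells were exposed to compound for 24 h in 0.5% DMSO. Firefly/Renilla luciferase was expressed as fold of the solvent control (=1). Values are the mean of 2-3 biological replicates; receptor agonists were used as positive controls.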

| Structure (SMILES) | luciferase reporter transactivation (concentration: 1 µM) | luciferase reporter transactivation (concentration: 5 µM) | luciferase reporter transactivation (concentration: 10 µM) | luciferase reporter transactivation (concentration: 25 µM) | luciferase reporter transactivation (concentration: 50 µM) | luciferase reporter transactivation (concentration: 100 µM) | luciferase reporter transactivation (concentration: 250 µM) | luciferase reporter transactivation (concentration: 500 µM) |
| --- | --- | --- | --- | --- | --- | --- | --- | --- |
| CC(C)(Sc1ccc(CCN(CCCCC2CCCCC2)C(=O)NC2CCCCC2)cc1)C(=O)O | 46 |  |  |  |  |  |  |  |
| O=C(O)C(F)(F)C(F)(F)C(F)(F)C(F)(F)F [perfluoropentanoic acid] | 1.14 | 1.05 | 1.12 | 1.18 | 1.15 | 1.31 | 1.35 | 1.58 |
| OCCC(F)(F)C(F)(F)C(F)(F)C(F)(F)C(F)(F)C(F)(F)F [6:2 fluorotelomer alcohol] | 0.709 | 0.741 | 0.818 | 0.925 | 0.748 | 0.765 | 0.656 | 0.825 |
| O=S(=O)(O)CCC(F)(F)C(F)(F)C(F)(F)C(F)(F)C(F)(F)C(F)(F)F [6:2 fluorotelomer sulfonic acid] | 1.06 | 0.983 | 1.08 | 1.08 | 1.13 | 1.78 |  |  |
| O=S(=O)(O)CCC(F)(F)C(F)(F)C(F)(F)C(F)(F)C(F)(F)C(F)(F)C(F)(F)C(F)(F)F [8:2 fluorotelomer sulfonic acid] | 1.07 | 1.09 | 1.18 | 1.29 | 1.33 | 1.97 | 1.6 | 1.31 |
